Compounds with a hit are over-represented: about 4.7% of the library has one in this group of screens.
D1 potentiator – enhances dopamine response at the human D1 receptor; P21728; HEK293 TREx D1 cells, calcium flux, dopamine EC20 potentiation; potentiation, % at 10 µM; 0.036% of 360,000 active; in the data active = potentiation above about 30%
Target sequence (P21728 whole entry, looked up): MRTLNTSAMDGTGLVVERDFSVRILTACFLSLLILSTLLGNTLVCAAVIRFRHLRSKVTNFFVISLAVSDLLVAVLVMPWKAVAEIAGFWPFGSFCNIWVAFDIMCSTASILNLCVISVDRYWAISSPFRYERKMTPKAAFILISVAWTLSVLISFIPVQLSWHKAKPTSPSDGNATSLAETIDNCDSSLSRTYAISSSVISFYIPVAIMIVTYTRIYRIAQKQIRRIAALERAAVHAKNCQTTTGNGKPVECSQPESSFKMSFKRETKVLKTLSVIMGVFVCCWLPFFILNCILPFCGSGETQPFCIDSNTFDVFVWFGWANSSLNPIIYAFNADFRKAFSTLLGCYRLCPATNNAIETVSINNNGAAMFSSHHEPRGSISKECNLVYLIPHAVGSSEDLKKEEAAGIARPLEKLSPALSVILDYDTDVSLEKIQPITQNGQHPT
D1 agonist – activates the human D1 dopamine receptor | P21728 | HEK293 T-REx D1 cells, calcium flux, agonist mode | activation, % at 2 µM | 1% of 360,000 active | AID 504660
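Agonism was scored from calcium flux recorded over 180 s (1 read/s) after pintool compound addition, following a 10-cycle baseline. Cells were inducible force-coupled HEK293 TREx D1, plated overnight at 30 C and loaded with no-wash calcium dye.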
D1 antag – human D1 dopamine receptor antagonism; P21728; HEK293 TREx D1 cells, calcium flux, dopamine EC80; stronger effect = lower value; activity change, negative = inhibition, % at 10 µM; 3.2% of 360,000 active; AID 504652; in the data active = activity change below about -30%
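Tetracycline-induced HEK293 Trex D1 cells, force-coupled to calcium, dye-loaded; compounds added and read 180 s, then EC80 dopamine added and calcium flux tracked kinetically another 180 s.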
TRHR enhancer – allosterically enhances the human TRH receptor; 0.66% of 360,000 active; TRHR cells, fluo-8 calcium fluorescence, EC20 TRH enhancement; enhancement, % at 2 µM; AID 493056; in the data active = enhancement above about 30%
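TRHR-expressing cells loaded with fluo-8 calcium dye were read kinetically (ex 480/em 530) during compound addition, then stimulated with an EC20 of TRH (10 nM final). Enhancement of the Gq-mediated intracellular calcium response was scored.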
TRHR agonist – agonists of human TRH receptor. P34981. TRHR cells, calcium flux fluo-8, FDSS agonist mode. activation, % at 2 µM. 0.18% of 360,000 active
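Steps: seed TRHR cells overnight; add fluo-8 no-wash Ca dye, RT 30 min–1.5 h; record 10 s baseline; pin-transfer compounds; monitor fluorescence 1 cycle/s for the agonist window. Calcium increases flag candidate agonists.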
Numbers stand for hits; . = inactive; / = no result shown; ! = not active in a repeat. Rule as the data show it, unless noted: active = activation above about 30%; inactive = the rest.

SMILES | D1 potentiator | D1 agonist | D1 antag | TRHR enhancer | TRHR agonist
O=C(O)CCc1cc(F)c(S(=O)(=O)N2CCN(S(=O)(=O)c3ccc4c(c3)OCCO4)CC2)cc1F | . | . | . | . | .
COc1ccc(N(C)S(=O)(=O)c2cccc(C(=O)Nc3ccc4c(c3)OCCO4)c2)cc1 | . | . | -35 | . | .
Cc1cccc(NC(=O)C2CCN(c3nccc(C)n3)CC2)c1 | . | . | -34.8 | . | .
Cc1ccc(Cl)cc1NC(=O)COC(=O)CC(C)(C)CC1=NS(=O)(=O)c2ccccc2N1 | . | . | . | . | .
COc1ccc(OCC(O)CNC(=O)Nc2cc(F)ccc2C)cc1 (centres undefined) | . | . | -41 | . | .
C=CCc1ccc(OCC(O)CN2CCN(Cc3ccc(Cl)cc3)CC2)c(OC)c1 (centres undefined) | . | 43 | . | . | .
CCOc1ccccc1C1CC(=O)NC(SCC)=C1C#N (centres undefined) | . | . | . | 34 | .
COc1ccc(NC2CCCN(C(=O)c3ccc(C)c(N4CCNC4=O)c3)C2)cc1 (centres undefined) | . | . | . | . | .
CCOc1ccc(Cn2c(CNS(=O)(=O)c3cccc(Cl)c3)nc3cccnc32)cc1 | . | . | -80.0 | . | .
Cc1ccc(NC(=O)CN(Cc2ccccc2)S(=O)(=O)c2ccc3nc(C)sc3c2)c(C)c1 | . | . | . | . | .
COc1ccc(C(=O)Nc2ccc(S(=O)(=O)Nc3cc(C)nc(C)n3)cc2)cc1OC | . | . | . | . | .
CCN1C(=O)/C(=C\N2CCCCCC2)SC1=S | . | . | . | . | .
CCOC(=O)N/N=C\c1sccc1C | . | . | -41.5 | . | .
COc1ccc(Cl)cc1NC(=O)NCc1ccc2c(c1)OCO2 | . | . | -32.7 | . | .
c1ccc(C2(CN3CCNC[C@H]3Cc3cccc4ccccc34)CC2)cc1 | . | 77 | -56 | . | .
CC(C)(O)C#Cc1ccc(CN2CCN(Cc3ccccc3)C(CCO)C2)s1 (centres undefined) | . | . | . | . | .
COc1cccc(-n2c(=O)c3sc4ccccc4c3n(CC(=O)Nc3cccc(Cl)c3)c2=O)c1 | . | . | . | . | .
CCCn1c(=O)c(C(=O)NNC(=O)c2ccc(Cl)cc2Cl)c(O)c2ccccc21 | . | 41.2 | . | . | .
Cc1c2ccccc2nc2c(F)c(NC(C)C)c(F)c(F)c12 | . | 64 | . | . | 40
Cc1cc2c(s1)c1cnn(Cc3cc(C(F)(F)F)ccc3F)c(=O)c1n2C | . | . | . | . | .
Cc1cc(C)cc(N2C(=O)CC(n3nc(C)cc3C)C2=O)c1 (centres undefined) | . | . | -43 | . | .
O=C(COC(=O)Cc1ccc(Br)cc1)NCc1ccc2c(c1)OCO2 | . | . | . | . | .
COCC(=O)Nc1ncc(S(=O)(=O)c2ccc([N+](=O)[O-])cc2)s1 | . | . | . | . | .
COc1ccc(/C=C2\Oc3cc(OC(=O)N4CCOCC4)ccc3C2=O)cc1 | . | . | . | . | .
O=C(Nc1ncc(S(=O)(=O)c2ccc([N+](=O)[O-])cc2)s1)c1cccc2ccccc12 | . | 56 | . | . | .
SMILES | D1 potentiator | D1 agonist | D1 antag | TRHR enhancer | TRHR agonist
CCCCCC[n+]1c(-c2ccccc2)csc1Nc1ccccc1 | . | . | -82 | . | .
CSc1ccccc1NC(=O)c1c(Br)cnn1C | . | . | -32.7 | . | .
COCCNC(=O)CCn1c(=O)c2cc(OC)c(OC)cc2n(CC(=O)Nc2ccccc2OC)c1=O | . | . | . | . | .
COC(=O)c1scc(C#N)c1N/N=C(\C#N)S(=O)(=O)c1ccc(Cl)cc1 | . | . | -32 | . | .
CCCCOc1ccc(C(=O)NCCS(=O)(=O)N2CCN(c3ccccc3OC)CC2)cc1 | . | . | -65 | . | .
O=C(Nc1cccc(S(=O)(=O)N2CCCCC2)c1)c1ccccc1NS(=O)(=O)c1ccc(F)cc1 | . | 41 | -52 | . | .
CCOCCc1nn2c(=O)cc(COC(=O)CNC(=O)c3ccc(F)cc3)nc2s1 | . | . | . | . | .
COc1ccc(/C(C)=N/Nc2ccc(C(=O)O)cc2)cc1OC | . | . | -31 | . | .
O=C(Oc1cc(=O)oc2c1c(=O)n1c3c(cccc23)CC1)c1ccc(F)cc1 | . | . | -45 | . | .
Cc1ccc(S(=O)(=O)N2CCC(=O)N(CCOC(=O)Nc3cccc(Cl)c3)CC2)cc1 | . | . | -31 | . | .
CSc1cccc(NC(=O)Cn2ncn3c(cc4ccccc43)c2=O)c1 | . | . | . | . | .
CCOc1ccc(-c2cn3nc(CC(C)C)sc3n2)cc1 | . | . | . | . | .
O=C(/C=C/c1cn(CC(O)CN2CCCCCC2)c2ccccc12)c1cccs1 (centres undefined) | . | 77.2 | . | . | .
Cc1cc(O)c(C(c2cccc(F)c2)N2CCN(c3ccccc3)CC2)c(=O)n1Cc1ccco1 (centres undefined) | . | . | . | . | .
O=C(c1cccc(C(F)(F)F)c1)N1CCCC1 | . | . | . | . | .
CCOc1ccc(N2C(=O)CC(NC3CCN(C(=O)c4cccs4)CC3)C2=O)cc1 (centres undefined) | . | 79 | . | . | .
COc1ccnc(Oc2ccccc2)c1C#N | . | . | . | . | .
CCOC(=O)c1c(C)c(-c2ccccc2)n(CC(=O)NCCCN(CC)CC)c1C | . | . | . | . | .
COc1ccc(N2CC(NC(=O)c3c(F)cccc3Cl)CC2=O)cc1OC (centres undefined) | . | . | / | . | .
Cc1ccc(C)c(N2CCN(S(=O)(=O)c3ccc4c(c3)CCN4C(=O)CCC(=O)O)CC2)c1 | / | . | -34 | . | .
O=[S+]([O-])(c1c(F)cccc1F)N1CCN([S+](=O)([O-])c2csc3ccccc23)CC1 | . | . | . | . | .
CCOc1ccccc1CNC(=O)C1CCN(S(=O)(=O)c2ccc3c(ccn3C)c2)CC1 | . | . | . | . | .
CCOc1ccc(NS(=O)(=O)c2ccc(C(=O)NCC(c3ccco3)N3CCCC3)cc2)cc1 (centres undefined) | / | 54 | . | . | .
Fc1ccc2[nH]c3c(c2c1)CN(C(=S)NCc1ccccc1)CC3 | . | . | -38 | . | .
Cc1ccc(N(Cc2cccs2)C(=O)C(C)Oc2ccc(Cl)c(C)c2)cc1 (centres undefined) | . | . | . | . | .
SMILES | D1 potentiator | D1 agonist | D1 antag | TRHR enhancer | TRHR agonist
COc1ccc(C(=O)Oc2ccc3ccc(=O)oc3c2)cc1OC | . | . | . | . | .
COc1cc(OC)cc(C(=O)Nc2ccc3nc(N4CCCCC4)cc(C)c3c2)c1 | . | . | -46 | . | .
CCCN1CCN(C(=O)c2noc3c2COc2ccc(C)cc2-3)CC1 | . | . | . | . | .
COc1ccc(OC)c(-c2cc(C(F)(F)F)c3c(n2)sc2c(O)cc(=O)[nH]c23)c1 | . | . | . | . | .
COc1ccc(NC(=O)c2sc3nc(Cc4ccccc4)cc(C(F)(F)F)c3c2N)cc1OC | . | . | . | 31.9 | .
COc1ccc(OC)c(CNc2ccc3c(c2)CCC3)c1 | . | . | . | 35 | .
COc1ccc(S(=O)(=O)N2CCN(Cc3nc4ccc(C)cc4o3)CC2)cc1OC | . | . | . | . | .
CCCN(CC(=O)Nc1ccccc1C)C(=O)c1cccc(-n2cnnn2)c1 | . | . | . | . | .
OCc1cn(Cc2ccc(O)c3ncccc23)cn1 | . | . | . | . | .

High-throughput results from PubChem.
